FBPA Giardia inh – inhibitors of Giardia lamblia fructose-1,6-bisphosphate aldolase | A8B2U2 | actives 0.71% (n = 290,000) | purified Giardia FBPA | Potency, µM (top dose mostly 59.6 µM), usual class: inhibitors; further: nearly all actives have a fitted effect of over 55% in size
Target sequence (A8B2U2 whole entry, looked up): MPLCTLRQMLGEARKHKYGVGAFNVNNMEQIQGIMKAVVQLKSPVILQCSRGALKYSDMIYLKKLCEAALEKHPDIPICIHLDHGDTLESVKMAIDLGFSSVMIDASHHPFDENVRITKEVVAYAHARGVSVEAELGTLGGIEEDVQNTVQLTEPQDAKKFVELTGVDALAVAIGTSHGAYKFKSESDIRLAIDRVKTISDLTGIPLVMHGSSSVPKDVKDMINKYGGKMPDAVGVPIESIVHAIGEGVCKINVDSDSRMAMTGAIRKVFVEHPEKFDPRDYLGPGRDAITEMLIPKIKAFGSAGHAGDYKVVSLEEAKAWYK
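Giardia FBPA (40 nM reagent) was preincubated 10 min at RT with compound (up to 57.5 uM final), then substrate plus GAPDH/TPI/NAD/arsenate coupling system with diaphorase/resazurin was added; resorufin fluorescence (525/598 nm) was read after 20 min.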
Vaccinia mCherry – vaccinia inhibition (mCherry reporter). Vaccinia virus mCherry reporter infection, fluorescence. Potency, µM (doses to about 36.5 µM), hits mostly inhibitors. actives 0.63% (n = 310,000). AID 720579; calls by dose curve; tested in A549 cells; further: nearly all actives have a fitted effect of over 35% in size
FMDV inh – antivirals against foot and mouth disease virus; FMDV antiviral cell-based qHTS; Potency, µM (series often up to 57.9 µM), usual class: inhibitors; actives 1.2% (n = 410,000); AID 1159524; calls by dose curve; tested in HEK293T cells; further: read-out not given here; nearly all actives have a fitted effect of over 45% in size
VACV Venus inh – vaccinia inhibition (Venus reporter); Vaccinia virus Venus reporter expression, fluorescence; Potency, µM (doses to about 36.5 µM), hits mostly inhibitors; actives 0.46% (n = 330,000); calls by dose curve; tested in A549 cells; further: nearly all actives have a fitted effect of over 30% in size
HCMV inh – human cytomegalovirus inhibition; HFF cells, HCMV-luciferase reporter, 72 h; hits give low values; activity change, negative = inhibition, % at 57.5 µM; actives 4.5% (n = 410,000); AID 1259415; in the data active means activity change below about -60%; inconclusive means no clear call, values can overlap the other calls; inactive means above about -39%
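Human foreskin fibroblasts infected with luciferase-reporter HCMV at MOI 1 PFU/cell, compounds at two doses. Luciferase measured 72 h post infection; normalized to buffer-only basal and Salinomycin (10uM) controls.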
HCV inh – blocks hepatitis C virus. Huh7.5.1 HCVcc-Cre infection, luciferase reporter, 44 h. Potency, µM (doses to about 41.8 µM), hits mostly inhibitors. actives 3.4% (n = 340,000)
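Antiviral activity was scored by luciferase reporter output from cells infected with HCVcc-Cre (~0.5 moi) in presence of compound, 44 h infection period, cells seeded 1,000/well 4 h prior.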
Hits are given with their value; n = inactive; u = inconclusive; x = no result shown; ! = not confirmed by another sample; [ ] = dose if it differs, or a comment. This is a sample that favours compounds with a hit; in the whole collection about 7.5% have one here. Unless noted, the call rests on the fitted dose curve; in most records, active means well fitted curve in the direction sought with a large enough effect; inconclusive means small, poorly fitted or top-dose-only effect, or another doubt; inactive means no such curve, though single readings can be large; an effect the other way counts as inactive or inconclusive.

SMILES	FBPA Giardia inh	Vaccinia mCherry	FMDV inh	VACV Venus inh	HCMV inh	HCV inh
CCN(CCO)c1ncnc2c1sc1nc(CC(C)C)c3c(c12)CC(C)(C)OC3	n	x	n	x	n	14.1µM
CC(C)(C)N1C(=O)[C@H]2[C@@H](c3ccc(Br)cc3)N3C(=O)N(c4cccc(F)c4)C(=O)[C@@]3(Cc3ccccc3)[C@H]2C1=O	x	n	n	n	n	u
COc1cccc(-c2cncnc2NCc2ccccc2OC)c1	n	x	n	x	x	x
CCOC(=O)C(NC(=O)c1cccc(Cl)c1)(Nc1sc2c(c1C(N)=O)CCC2)C(F)(F)F (stereo not given)	n	x	u	x	n	13µM
CCc1c(C)sc2c1CCN(Cc1ccc(F)cc1)C2c1ccccc1 (stereo not given)	x	n	n	n	-98	x
COc1cc(C=CC(=O)c2ccccc2)cc(OC)c1OC	x	n	15.8µM	n	n	x
FC(F)(F)c1nnc(-c2ccccc2)nc1N1CCOCC1	n	x	n	x	n	n
COc1ccc2cc(C(=O)/C=C/c3cc(OC)c(OC)c(OC)c3)ccc2c1	n	n	n	n	n	u
CC(C)(C)CNCc1ccccc1NC(=O)OC(C)(C)C	x	x	x	x	n	x
COc1ccc(CN2CCC(C(=O)c3cccc(Cl)c3)CC2)cc1	n	x	n	x	n	n
CCn1nc(-c2cccs2)nc2c(=O)n(C)c(=O)nc1-2	u	x	1.6µM	0.79µM	x	0.56µM
Cc1c(CN(C)C(=O)c2sc3cc(Cl)ccc3c2Cl)cnn1C	n	u	n	u	-84	22µM
Cc1cccc(CNS(=O)(=O)c2ccc3[nH]c(=O)ccc3c2)c1	x	n	u	n	n	x
Cc1ccc(NC(=O)c2ccc(CNS(=O)(=O)c3ccc4c(c3)C(C)(C)C(=O)N4C)cc2)cc1C	x	n	35.5µM	n	n	x
COc1cccc(Nc2ncc3nc(CCc4ccccc4)c(=O)n(C[C@H]4CCCO4)c3n2)c1	n	x	n	x	x	x
COC(=O)c1ccc(NS(=O)(=O)c2ccc3c(c2)n(C)c(=O)n3C)cc1	n	n	n	n	n	n
CC[N+](CC)(CCCCS(=O)(=O)[O-])CCNP1(=O)C=C(c2ccccc2)OC(c2ccccc2)=C1	n	x	n	x	-70.4	n
CCOc1ccccc1C(=O)N[C@H](C(=O)OCc1csc(CC(=O)Nc2ccc(C)cc2)n1)C(C)C	x	n	u	n	n	11µM
COc1cc(/C=C2\CCc3ccccc3C2=O)cc(OC)c1OC	n	u	n	n	-74	u
COc1ccc([C@@H]2[C@@H](C(=O)N3CCOCC3)CC(=O)N2S(=O)(=O)c2ccc(F)cc2)cc1	x	x	x	x	n	x
COc1ccc(N2C(=O)C(=O)N(c3ccc(OC)cc3)P2(=O)N(CCCl)CCCl)cc1	x	n	n	n	-74.8	n
CCOc1cc(C=O)ccc1O	x	n	n	n	n	n
O=c1cc(/C=C/c2cccs2)[nH]c2ccccc12	n	x	u	x	-85.1	u
CC1(C)CC2CC(C)(CN2/C=N/c2sc3c(c2C#N)CC(C)(C)NC3(C)C)C1 (stereo not given)	n	n	n	u	-88	u
CC(C)NC(=O)c1cccc2c(-c3ccc(F)c(F)c3)coc12	x	n	n	n	n	x
SMILES	FBPA Giardia inh	Vaccinia mCherry	FMDV inh	VACV Venus inh	HCMV inh	HCV inh
COc1ccc(OCC(=O)NCCNC(=O)c2ccccn2)cc1	n	n	n	n	n	n
COC(=O)C1CCN(C(=O)COc2ccc(N(C)S(=O)(=O)c3ccc(C)cc3)cc2)CC1	x	n	n	n	n	n
CCOc1ccccc1C(=O)N[C@H](C(=O)OCc1cc([N+](=O)[O-])cc2c1OCOC2)C(C)C	n	u	n	u	n	20µM
CCOc1ccc(NC(=O)CCNc2c(N3CCCC3)c(=O)c2=O)cc1	n	n	n	n	-60.9	n
Cc1cccn2c(=O)c3cc(C(N)=S)c(=N)n(CCCN4CCOCC4)c3nc12	u	x	u	x	-64	u
C[C@]12CCC3C(CC[C@H]4C[C@@H](O)CC[C@]34C)C1CC[C@@]2(O)C(F)(F)F (stereo not given in full)	x	x	x	x	-61	n
O=Cc1ccc(-c2c(-c3ccccc3)oc3c2C(OCCCCO)CCC3)o1 (stereo not given)	x	n	n	n	n	x
Cc1n[nH]c(=S)c2nn(-c3ccccc3)c(C)c12	n	x	x	x	x	x
CCc1cccc(CC)c1NC(=O)CSc1nc2ccc(N3C(=O)C4C(C3=O)[C@H]3C=C[C@@H]4C3)cc2s1 (stereo not given in full)	n	u	u	u	-71.5	u
Cc1ccc(/C=N\Nc2nc3ccc(Cl)cc3[nH]2)o1	n	u	n	u	n	n
N#Cc1c(N)n(CCNC(=O)c2ccccc2)c2nc3ccccc3nc12	u	x	n	x	-66	n
O=[N+]([O-])c1ccc(-n2nnnc2-c2ccccc2)c([N+](=O)[O-])c1	u	u	32µM	u	-98	35µM
CCN(CC)S(=O)(=O)c1cccc(C(=O)NC(Cc2c[nH]c3ccccc23)c2nnc3n2CCC3)c1 (stereo not given)	n	n	n	n	-61.1	n
CC(=O)OC(C)(C)/C=C/C(=O)[C@](C)(O)C1[C@H](O)C[C@@]2(C)C3CC=C4C(C=C(O[C@@H]5O[C@H](CO)[C@@H](O)[C@H](O)[C@H]5O)C(=O)C4(C)C)[C@]3(C)C(=O)C[C@]12C (stereo not given in full)	x	n	n	22.4µM	-86.4	n[8.37 µM]
O=C(O)CCCn1cc(NC(=O)COc2ccccc2F)cn1	n	n	10µM!	n	n	n
CCCCn1cc2c(c1-c1cccc(C)c1)c(=O)n(C)c(=O)n2C	n	x	n	x	n	10µM
CCN1CCN(CCCN(Cc2ccco2)C(=S)Nc2ccc(Cl)cc2)CC1	n	n	n	n	u	u
Nc1ccc(-c2cc(NC=O)c3ncc(-c4cccc(C(F)(F)F)c4)n3c2)cn1	x	u	u	11µM	n	x
CCOC(=O)c1ccccc1NC(=O)N1CCCN(S(=O)(=O)c2ccc3c(ccn3CC)c2)CC1	x	n	n	n	n	x
Cc1ccc(CCNC(=O)c2cc3sccc3n2Cc2ccc(F)cc2)cc1	x	n	n	n	n	x
CCN1CCCC1CNC(=O)c1ccc(Sc2ccccc2Cl)c([N+](=O)[O-])c1 (stereo not given)	n	n	n	n	u	5.6µM
COc1ccc(C(=O)c2cn(Cc3ccccc3F)c3cc4c(cc3c2=O)OCO4)cc1	x	n	n	n	n	x
COC(=O)c1c(C)n(-c2ccc(OC)cc2)c2ccc(O)cc12	n	x	n	u	n	11µM
O=C(NCc1nnc(SCc2ccc(F)cc2)n1-c1ccccc1)C12CC3CC(CC(C3)C1)C2	n	u	40µM	u	n	n
Cc1ccc2cc(C#N)c(N3CCN(C(=O)c4cccs4)CC3)nc2c1	n	n	31.6µM	n	n	u
